Measurements from PubChem BioAssay (Tox21).
Results filed as inconclusive are left out. The source made the active and inactive calls. Unless noted, the call rests on the fitted dose curve; in most records, active means well fitted curve in the direction sought with a large enough effect in the repeat runs; inconclusive means weak or mixed curves; inactive means no such curve, though single readings can be large; an effect the other way counts as inactive or inconclusive.

How the values were obtained:
[1] = qHTS assay to test for compound auto fluorescence at 535 nm (green) in HEK293 cells (AID 720680)
[2] = qHTS assay to test for compound auto fluorescence at 460 nm (blue) in HEK293 cell free culture (AID 720681)
Method in brief: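 Compounds were added to cell-free DMEM with 10% FBS and fluorescence read directly. The blue channel used 405 nm excitation and 460 nm emission, with triamterene as the reference fluorophore.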

[3] = qHTS assay to test for compound auto fluorescence at 535 nm (green) in HEK293 cell free culture (AID 720682)
Method in brief: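 DMEM + 10% FBS, cell-free; cpd or DMSO pinned in; Ex485/Em535 read; output as fluorescein-equivalent signal.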

[4] = qHTS assay to test for compound auto fluorescence at 590 nm (red) in HEK293 cell free culture (AID 720683)
Method in brief: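 Cell-free wells of DMEM with 10% FBS received compound, and intrinsic fluorescence was read at excitation/emission 540/590 nm. Values expressed as equivalence to Rose Bengal sodium.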

[5] = qHTS assay to test for compound auto fluorescence at 590 nm (red) in HepG2 cell free culture (AID 720684)
Method in brief: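 Compound was pinned into wells holding MEM with 10% FBS and no cells, and red fluorescence was read at Ex/Em 540/590 nm. Signal is expressed as auto fluorescence equivalency relative to Rose Bengal sodium.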

[6] = qHTS assay to test for compound auto fluorescence at 460 nm (blue) in HepG2 cell free culture (AID 720685)
Method in brief: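 Compound (23 nL) or DMSO pinned into cell-free MEM with 10% FBS; blue fluorescence read at 405/460 nm excitation/emission, expressed as auto-fluorescence equivalency to triamterene.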

[7] = qHTS assay to test for compound auto fluorescence at 460 nm (blue) in HepG2 cells (AID 720687)
Method in brief: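 HepG2 cells in MEM with 10% FBS, attached overnight at 37 C, were exposed to compound or DMSO for 1 hr at 37 C, 5% CO2. Blue fluorescence was read at 405/460 nm, with triamterene as reference fluorophore.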

[8] = target: Glucocorticoid receptor (Homo sapiens) (UniProt P04150); experiment: qHTS assay to identify small molecule antagonists of the glucocorticoid receptor (GR) signaling pathway (AID 720692; active means well fitted inhibition curve with a large enough effect in the signal ratio in the repeat runs, not every such curve was filed as active; the % refers to the signal ratio)
Sequence of Glucocorticoid receptor (Homo sapiens) (P04150 whole entry, looked up): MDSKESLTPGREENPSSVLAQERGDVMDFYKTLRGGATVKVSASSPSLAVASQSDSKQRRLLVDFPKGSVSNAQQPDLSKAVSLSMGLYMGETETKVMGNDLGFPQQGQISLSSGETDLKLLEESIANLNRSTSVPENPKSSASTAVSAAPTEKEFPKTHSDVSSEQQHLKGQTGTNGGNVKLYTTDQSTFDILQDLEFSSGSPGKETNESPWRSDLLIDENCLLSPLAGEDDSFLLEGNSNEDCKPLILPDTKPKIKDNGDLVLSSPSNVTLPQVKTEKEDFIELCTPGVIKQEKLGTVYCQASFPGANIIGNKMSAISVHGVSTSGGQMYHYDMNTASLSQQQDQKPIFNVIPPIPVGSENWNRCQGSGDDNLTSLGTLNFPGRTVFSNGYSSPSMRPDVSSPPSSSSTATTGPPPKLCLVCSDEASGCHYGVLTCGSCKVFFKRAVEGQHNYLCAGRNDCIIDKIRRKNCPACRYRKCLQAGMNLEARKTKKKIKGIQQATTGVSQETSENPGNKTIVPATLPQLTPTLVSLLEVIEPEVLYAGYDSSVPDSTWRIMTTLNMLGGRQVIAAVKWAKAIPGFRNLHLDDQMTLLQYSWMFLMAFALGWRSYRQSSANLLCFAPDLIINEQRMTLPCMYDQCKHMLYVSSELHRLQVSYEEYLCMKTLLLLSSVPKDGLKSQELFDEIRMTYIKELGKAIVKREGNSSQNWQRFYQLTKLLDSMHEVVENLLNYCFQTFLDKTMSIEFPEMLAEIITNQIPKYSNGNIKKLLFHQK
Method in brief: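 Dexamethasone (5 nM final) stimulated a stably integrated GRE-beta-lactamase reporter in HeLa cells during 18 h co-incubation with compounds; signal was quantified as fluorescence intensity of B/G FRET substrate after 2 h.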

[9] = qHTS assay to identify small molecule antagonists of the glucocorticoid receptor (GR) signaling pathway - cell viability counter screen (AID 720693); further: nearly all actives have a fitted effect of over 55% in size
[10] = qHTS assay for identifying genotoxic compounds that show differential cytotoxicity against isogenic chicken DT40 cell lines with known DNA damage response pathways - wild type cell line (AID 743012); further: nearly all actives have a fitted effect of over 60% in size; further: potency means the concentration at half of the fitted maximal effect
Method in brief: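 Using parental DT40 (300 cells/well), compounds delivered in DMSO incubate 40 h at 37 C/5% CO2. CellTiter-Glo reagent then stands 30 min at room temperature, and luminescence gives cell viability.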

[11] = qHTS assay for identifying genotoxic compounds that show differential cytotoxicity against isogenic chicken DT40 cell lines with known DNA damage response pathways - Rev3 mutant cell line (AID 743014); further: nearly all actives have a fitted effect of over 55% in size; further: potency means the concentration at half of the fitted maximal effect
[12] = qHTS assay for identifying genotoxic compounds that show differential cytotoxicity against isogenic chicken DT40 cell lines with known DNA damage response pathways - Rad54/Ku70 mutant cell line (AID 743015); further: nearly all actives have a fitted effect of over 60% in size; further: potency means the concentration at half of the fitted maximal effect
[13] = qHTS assay to identify small molecule antagonists of the androgen receptor (AR) signaling pathway - cell viability counter screen (AID 743033; further: nearly all actives have a fitted effect of over 45% in size)
[14] = target: Androgen receptor (Homo sapiens) (UniProt P10275); experiment: qHTS assay to identify small molecule antagonists of the androgen receptor (AR) signaling pathway (AID 743035; active means well fitted inhibition curve with a large enough effect in the signal ratio in the repeat runs, not every such curve was filed as active; the % refers to the signal ratio)
Sequence of Androgen receptor (Homo sapiens) (P10275 whole entry, looked up): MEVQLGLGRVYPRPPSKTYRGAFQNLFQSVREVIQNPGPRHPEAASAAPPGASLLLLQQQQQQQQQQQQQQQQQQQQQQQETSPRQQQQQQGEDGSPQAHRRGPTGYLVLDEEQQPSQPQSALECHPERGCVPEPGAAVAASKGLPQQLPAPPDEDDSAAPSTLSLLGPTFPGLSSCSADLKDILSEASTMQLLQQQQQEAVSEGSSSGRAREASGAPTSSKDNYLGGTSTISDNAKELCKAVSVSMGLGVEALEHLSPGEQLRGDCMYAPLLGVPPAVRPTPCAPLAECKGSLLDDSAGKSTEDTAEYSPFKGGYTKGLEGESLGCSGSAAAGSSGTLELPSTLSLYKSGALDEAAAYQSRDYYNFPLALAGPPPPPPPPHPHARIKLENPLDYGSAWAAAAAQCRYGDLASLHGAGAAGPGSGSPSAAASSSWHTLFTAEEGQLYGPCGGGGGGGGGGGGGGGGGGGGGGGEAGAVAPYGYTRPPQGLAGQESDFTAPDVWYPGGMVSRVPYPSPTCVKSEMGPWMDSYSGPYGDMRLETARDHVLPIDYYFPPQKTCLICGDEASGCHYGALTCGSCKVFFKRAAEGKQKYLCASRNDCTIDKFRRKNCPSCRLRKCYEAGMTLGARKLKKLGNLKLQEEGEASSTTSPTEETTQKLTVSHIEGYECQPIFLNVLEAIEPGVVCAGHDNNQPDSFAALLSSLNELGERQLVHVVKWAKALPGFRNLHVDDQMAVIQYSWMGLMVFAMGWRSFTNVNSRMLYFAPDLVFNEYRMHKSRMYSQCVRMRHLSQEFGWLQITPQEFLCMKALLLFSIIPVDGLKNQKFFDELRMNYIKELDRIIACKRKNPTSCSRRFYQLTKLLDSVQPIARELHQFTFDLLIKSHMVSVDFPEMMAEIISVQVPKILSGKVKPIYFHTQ
Method in brief: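 Using qHTS, AR-UAS-bla GripTite HEK293 cells received compound, then R1881, and were cultured 16 h at 37C/5% CO2 before a 2 h room-temperature LiveBLAzer B/G FRET substrate step and fluorescence measurement.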

[15] = target: Androgen receptor (Homo sapiens) (UniProt P10275); experiment: qHTS assay to identify small molecule agonists of the androgen receptor (AR) signaling pathway (AID 743036; active means well fitted activation curve with a large enough effect in the signal ratio in the repeat runs, with a control signal flat, not every such curve was filed as active; the % refers to the signal ratio)
Method in brief: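 Screening used 2,000 AR-bla HEK293 cells per well, treated 16 h at 37C with test compounds in DMSO alongside positive and DMSO-only controls; beta-lactamase activity was then read by LiveBLAzer B/G FRET fluorescence after 2 h at room temperature.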

[16] = target: Androgen receptor (Homo sapiens) (UniProt P10275); experiment: qHTS assay to identify small molecule agonists of the androgen receptor (AR) signaling pathway using the MDA cell line (AID 743040; further: nearly all actives have a fitted effect of over 20% in size)
Method in brief: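 MDA-kb2 breast carcinoma cells carrying MMTV-luciferase (responsive to AR and GR), plated 5 h then treated 16 h with compounds at 37C, 0% CO2. Read-out was ONE-Glo luminescence after 30 min at room temperature.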

[17] = qHTS assay to identify small molecule antagonists of the androgen receptor (AR) signaling pathway using the MDA cell line - cell viability counter screen (AID 743041; further: nearly all actives have a fitted effect of over 45% in size)
Method in brief: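 MDA-kb2 AR-luc cells (MMTV-luciferase, AR/GR responsive) treated with compounds plus R1881 agonist for 16 h at 37C. CellTiter-Fluor added at 15.5 h; fluorescence read after 30 min in the same wells.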

[18] = target: Androgen receptor (Homo sapiens) (UniProt P10275); experiment: qHTS assay to identify small molecule antagonists of the androgen receptor (AR) signaling pathway using the MDA cell line (AID 743042; further: nearly all actives have a fitted effect of over 55% in size)
Method in brief: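 MDA-kb2 breast carcinoma cells carrying MMTV-luciferase (AR/GR responsive) were co-treated with compounds and the agonist R1881 for 16 h at 37C. Inhibition read as ONE-Glo luminescence; CellTiter-Fluor fluorescence measured in parallel for cytotoxicity.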

[19] = target: Glucocorticoid receptor (Homo sapiens) (UniProt P04150); experiment: qHTS assay to identify small molecule agonists of the glucocorticoid receptor (GR) signaling pathway (AID 720691; active means well fitted activation curve with a large enough effect in the signal ratio in the repeat runs, not every such curve was filed as active; the % refers to the signal ratio)
Method in brief: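 Reporter read-out: fluorescence intensity following 2 h room-temperature LiveBLAzer B/G FRET substrate loading. Prior step: GR-bla HeLa cells held 4 h, then treated 18 h at 37 C.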

[20] = qHTS assay to test for compound auto fluorescence at 535 nm (green) in HepG2 cell free culture (AID 720686)
On the % scale 0 is the no-effect control and ±100 the full control effect.

CC(O)C(CO)C(C)O (centres undefined)
inactive: outcome [1] | outcome [2] | outcome [3] | outcome [4] | outcome [5] | outcome [6] | outcome [7] | outcome [8] | outcome [9] | Potency [10] | Potency [11] | Potency [12] | outcome [13] | outcome [14] | outcome [15] | outcome [16] | outcome [17] | outcome [18]

COc1cc2nc(N3CCN(C(=O)C4CCCO4)CC3)nc(N)c2cc1OC (centres undefined)
inactive: outcome [1] | outcome [2] | outcome [3] | outcome [4] | outcome [5] | outcome [6] | outcome [7] | Potency [19] | outcome [8] | outcome [9] | Potency [12] | outcome [13] | outcome [17]

C/C(Cl)=C/CCl
inactive: outcome [1] | outcome [2] | outcome [3] | outcome [4] | outcome [5] | outcome [6] | outcome [7] | outcome [9] | Potency [10] | Potency [11] | Potency [12] | outcome [13] | outcome [14] | outcome [15] | outcome [17] | outcome [18]

CCc1ccc(CC)cc1
inactive: outcome [1] | outcome [2] | outcome [3] | outcome [4] | outcome [5] | outcome [6] | outcome [7] | outcome [8] | Potency [10] | Potency [11] | Potency [12] | outcome [17]

O=C(OOC(=O)c1ccccc1)c1ccccc1
inactive: outcome [1] | outcome [2] | outcome [3] | outcome [4] | outcome [5] | outcome [6] | outcome [7] | outcome [8] | outcome [9] | Potency [10] | Potency [12] | outcome [17]

O=Cc1ccccc1S(=O)(=O)O
inactive: outcome [1] | outcome [2] | outcome [3] | outcome [4] | outcome [5] | outcome [6] | outcome [7] | Potency [19] | outcome [8] | outcome [9] | Potency [12] | outcome [13] | outcome [17]

N=C(N)N
inactive: outcome [1] | outcome [2] | outcome [3] | outcome [4] | outcome [5] | outcome [6] | outcome [7] | outcome [8] | outcome [9] | Potency [10] | Potency [11] | Potency [12] | outcome [17]

CN1C(CCl)Nc2cc(Cl)c(S(N)(=O)=O)cc2S1(=O)=O (centres undefined)
inactive: outcome [1] | outcome [2] | outcome [3] | outcome [4] | outcome [5] | outcome [6] | outcome [7] | outcome [8] | outcome [9] | outcome [17]
active: Potency [10] 26.6 µM | Potency [12] 29.8 µM

C=C(C)C(=O)OCCCC
inactive: outcome [1] | outcome [2] | outcome [3] | outcome [4] | outcome [5] | outcome [6] | outcome [7] | Potency [10] | Potency [11] | Potency [12] | outcome [13] | outcome [14] | outcome [17] | outcome [18]

O=c1[nH]c(=O)c2cn[nH]c2[nH]1
inactive: outcome [1] | outcome [2] | outcome [3] | outcome [4] | outcome [5] | outcome [6] | outcome [7] | Potency [19] | outcome [8] | outcome [9] | Potency [10] | Potency [12] | outcome [13] | outcome [17]

CCCC(C)C(O)CC (centres undefined)
inactive: outcome [1] | outcome [2] | outcome [3] | outcome [4] | outcome [5] | outcome [6] | outcome [7] | outcome [8] | Potency [10] | Potency [11] | Potency [12] | outcome [13] | outcome [17]

CCC(C)c1nccnc1OC (centres undefined)
inactive: outcome [1] | outcome [2] | outcome [3] | outcome [4] | outcome [5] | outcome [6] | outcome [7] | Potency [19] | outcome [8] | outcome [9] | Potency [11] | outcome [13] | outcome [17]

CC(C)(O)c1ccc(C(C)(C)O)cc1
inactive: outcome [1] | outcome [2] | outcome [3] | outcome [4] | outcome [5] | outcome [6] | outcome [7] | Potency [19] | outcome [9] | Potency [10] | Potency [11] | Potency [12] | outcome [13] | outcome [17]

CCCC(=O)CC
inactive: outcome [1] | outcome [2] | outcome [3] | outcome [4] | outcome [5] | outcome [6] | outcome [7] | outcome [9] | Potency [10] | Potency [12] | outcome [13] | outcome [17]

O=S(=O)(O)c1cc(I)c(O)c2ncccc12
inactive: outcome [1] | outcome [2] | outcome [3] | outcome [4] | outcome [5] | outcome [6] | outcome [7] | outcome [9] | outcome [13] | outcome [17]

C/C=C(\C)C=O
inactive: outcome [1] | outcome [2] | outcome [3] | outcome [4] | outcome [5] | outcome [6] | outcome [7] | outcome [9] | Potency [10] | Potency [11] | Potency [12] | outcome [13] | outcome [17]

CC(=O)c1c(C)cc(C(C)(C)C)cc1C
inactive: outcome [1] | outcome [3] | outcome [4] | outcome [5] | outcome [6] | outcome [20] | outcome [7] | outcome [9] | Potency [10] | Potency [11] | outcome [13] | outcome [17]

O=C1CC2(CCCC2)CC(=O)N1CCNCC1COc2ccccc2O1 (centres undefined)
active: Potency [10] 21.1 µM | Potency [11] 26.6 µM | Potency [12] 26.6 µM
inactive: outcome [1] | outcome [2] | outcome [3] | outcome [4] | outcome [5] | outcome [6] | outcome [7]

COc1cnc(NS(=O)(=O)c2ccc(N)cc2)nc1
inactive: fluorescence, % of fluorescein [1] -0.0702% [at 18.6 µM] | fluorescence, % of fluorescent control [2] 0.0732% [at 18.6 µM] | activity change [3] -0.0115% [at 18.6 µM] | fluorescence, % of fluorescent control [4] -0.0163% [at 18.6 µM] | fluorescence, % of Rose Bengal [5] 0.414% [at 18.6 µM] | fluorescence, % of fluorescent control [6] 0.0024% [at 18.6 µM] | fluorescence, % of fluorescent control [7] 0.0082% [at 18.6 µM] | outcome [8] | outcome [9] | Potency [11] | outcome [13] | outcome [17]

Nc1ccc(C(=O)NCC(=O)O)cc1
inactive: fluorescence, % of fluorescein [1] -0.0255% [at 18.6 µM] | fluorescence, % of fluorescent control [2] 0.0205% [at 18.6 µM] | activity change [3] -0.0258% [at 18.6 µM] | fluorescence, % of fluorescent control [4] -0.0926% [at 18.6 µM] | fluorescence, % of Rose Bengal [5] -0.0233% [at 18.6 µM] | fluorescence, % of fluorescent control [6] -0.124% [at 18.6 µM] | fluorescence, % of fluorescent control [7] -0.0546% [at 18.6 µM] | outcome [8] | outcome [9] | Potency [10] | Potency [12] | outcome [13] | outcome [17]
